Measured values: PubChem BioAssay (NCI)
The panel holds about 83,000 compounds, 20% with a hit somewhere; the sample as a whole holds those more often.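 Activity criterion: percent growth below 10, measured after cells in 96-well plates were exposed to a single compound concentration for 48 hours.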 Values without a mark were called inactive. Activity calls are given as the source filed them.

Columns and labels:
Test in all cases: NCI-60 one-dose screen, 48 h (100 = growth as untreated, 0 = no growth, -100 = all killed)
Settings in all cases: 10 µM
[1] = tested on: DU-145 prostate
[2] = tested on: K-562 leukemia
[3] = tested on: MALME-3M melanoma
[4] = tested on: MDA-MB-231 breast
[5] = tested on: RXF 393 renal
[6] = tested on: SF-268 CNS
[7] = tested on: SF-295 CNS
[8] = tested on: SF-539 CNS
[9] = tested on: M14 melanoma
[10] = tested on: HCT-15 colon
[11] = tested on: HT29 colon
[12] = tested on: SNB-75 CNS
[13] = tested on: SNB-19 CNS
[14] = tested on: U251 CNS
[15] = tested on: SK-MEL-5 melanoma
[16] = tested on: UACC-62 melanoma
[17] = tested on: LOX IMVI melanoma
[18] = tested on: SK-MEL-28 melanoma
[19] = tested on: PC-3 prostate
[20] = tested on: UACC-257 melanoma

Row | SMILES | growth [1] | growth [2] | growth [3] | growth [4] | growth [5] | growth [6] | growth [7] | growth [8] | growth [9] | growth [10] | growth [11] | growth [12] | growth [13] | growth [14] | growth [15] | growth [16] | growth [17] | growth [18] | growth [19] | growth [20] [%]
1 | Cc1ccc(-n2c(C)nn3c(=O)c4c5c(sc4nc23)CN(C)CC5)cc1 | 99.8% | 100% | 93.7% | 96.3% | 105% | 94.1% | 98.1% | 101% | 95.8% | 101% | 86.6% | 93.4% | 105% | 101% | 106% | 101% | 95.1% | 106% | – | –
2 | Fc1ccc2[nH]cc(-c3nc(-c4ccsc4)cs3)c2c1 | 108% | 106% | 93% | 79.5% | 100% | 99.8% | 89.8% | 94% | 93.7% | 91.4% | 100% | 92.2% | 109% | 93.7% | 89.2% | 88.5% | 86.7% | – | – | –
3 | COc1ccc(-c2cc(-c3cc(OC)ccc3OC)nc(N)c2C#N)cc1 | 96.2% | 89.5% | 36.9% | 56.3% | 70.5% | 40.1% | 64.7% | 57.8% | 79.8% | 51.2% | 60.7% | 16.3% | 48.8% | 61.2% | 63% | 42.3% | 58.6% | 88.5% | – | –
4 | c1cnc2[nH]cc(-c3nc(-c4ccsc4)cs3)c2c1 | 98.8% | 109% | 121% | 85.6% | 98.3% | 79.9% | 101% | 93.7% | 104% | 86.1% | 104% | 90.7% | 102% | 90.4% | 81.6% | 96.2% | 96.2% | 122% | – | –
5 | O=C(CCCNC(=O)c1nc(-c2ccccc2)n(-c2ccccc2)n1)NO | 108% | 106% | 99.4% | 103% | 103% | 105% | 105% | 107% | 98% | 104% | 90.1% | 107% | 98.1% | 94.6% | 104% | 102% | 97.9% | – | – | –
6 | CN1CCc2c(sc3nc4n(-c5ccc(Cl)cc5)c(=O)[nH]n4c(=O)c23)C1 | 103% | 107% | 98.5% | 120% | 118% | 106% | 104% | 99.8% | 99.3% | 103% | 86.4% | 95.2% | 109% | 98.7% | 110% | 111% | 92.5% | 111% | – | –
7 | C[C@@H](C[C@H](CCO)c1ccccc1)c1ccc2ccccc2c1 | -40.9% (active) | -35.2% (active) | -87.6% (active) | -73.6% (active) | -87.4% (active) | -70.4% (active) | -89.2% (active) | -82.7% (active) | -84.2% (active) | -75% (active) | -72.8% (active) | -8.12% (active) | -78.3% (active) | -95% (active) | -87.9% (active) | -76.2% (active) | -94.5% (active) | -79.3% (active) | -89.2% (active) | –
8 | N#Cc1c(N)nc(-c2cc(F)cc(C(F)(F)F)c2)nc1-c1ccccc1F | 61% | 56.7% | 33.2% | 21.3% | 37.4% | 55.3% | 35.2% | 52.1% | 63.1% | 67.4% | 39.7% | 13.6% | 46.5% | 19.5% | 93.6% | 84% | 54% | 75.9% | 81.4% | –
9 | Cc1noc(C)c1CSc1ccccc1C(=O)N1CCN(c2cccc(C(F)(F)F)c2)CC1 | 95.7% | 52.8% | 84.5% | 65.7% | 99.8% | 95.3% | 75.2% | 87.4% | 71.6% | 72.4% | 69.4% | 76.2% | 81.5% | 88.2% | 43.5% | 52.2% | 74.9% | 91.4% | 55.3% | –
10 | Nc1ccccc1NC(=O)c1ccc(CCCC(=O)Nc2ccc(C3CC3N)cc2)cc1 (configuration not stated) | 38.7% | 25.4% | 21.7% | 47.5% | 20.8% | 32.6% | 22.1% | 30.9% | 27% | 87.4% | 9.38% (active) | 66.4% | 49.7% | 4.65% (active) | -41.1% (active) | -24.8% (active) | 12.8% | 18% | – | –
11 | O=C(Nc1ccccc1)Nc1ncnc2c1ncn2-c1ccccc1 | 99.2% | 98.7% | 76.5% | 68.3% | 95.4% | 92.5% | 31% | 82.8% | 81.4% | 85% | 75.2% | 41.5% | 57.7% | 48.9% | 67.7% | 91.8% | 91% | 94% | – | –
12 | O=C1c2ccccc2-c2c1c1cccnc1c(=O)n2C[C@H](O)CO | 80.9% | 76.6% | 66.8% | 75.7% | 91% | 75.3% | 50.3% | 52% | 75.4% | 62.8% | 57.7% | 63.9% | 59.2% | 46.8% | 50.9% | 51% | 36.3% | 87.9% | – | –
13 | N#Cc1c(-c2ccc(Cl)cc2)cc(-c2cc(O)ccc2O)nc1N | 21.7% | 29.1% | 30.2% | -5.89% (active) | 15.7% | 31.9% | 75.6% | -1.42% (active) | 2.5% (active) | 43.8% | 87.3% | 32.8% | 26.5% | -26.5% (active) | -79.9% (active) | -25.6% (active) | -56.2% (active) | 18.4% | – | –
14 | COc1cc(Cc2cc(-c3ccccc3)n[nH]c2=O)cc(OC)c1OC | 84.2% | 19.3% | 71.8% | 54.7% | 60% | 69.8% | 61.3% | 61.4% | 18.4% | 34.5% | 18.3% | 55.5% | 62.9% | 48.7% | 50.4% | 43.3% | 45.5% | 70% | 61.9% | –
15 | COc1cc(C(=O)/C(C)=C/c2c[nH]c3ccccc23)cc(OC)c1OC | 2.39% (active) | 14.3% | 68.1% | 16.1% | 46.2% | 26.8% | 12.4% | -3.72% (active) | -1.18% (active) | 9.94% (active) | 5.62% (active) | 36.3% | 34% | 18.1% | -36.4% (active) | 40.2% | 17.8% | 66.2% | 19.8% | –
16 | CCn1c(CSc2nc3ccccc3c(=O)n2CCc2ccccc2)n[nH]c1=S | 113% | 71.6% | 97.2% | 82.8% | 85.2% | 98.4% | – | 99.8% | 88.8% | – | 88.2% | 107% | 106% | – | 82.4% | 85.2% | 74.2% | 106% | 83.9% | 88.5
17 | Cn1c2ccccc2c2c3[nH][nH]c(=O)c3c3c4ccccc4[nH]c3c21 | 10.5% | 32.3% | 92.3% | 19.8% | -36.7% (active) | 25% | 81.3% | -20.8% (active) | 17.4% | 19.7% | – | 37.2% | 32.5% | 22.7% | -18.1% (active) | -5.51% (active) | -30.3% (active) | 29.3% | – | –
